This is an account of results in article PMC5540273 (PLoS ONE, 2017).

Test systems include TNNI3K; TRKB; TRPM6; TSSK1B; TSSK3; TTK; TXK; TYRO3; ULK1; ULK2; ULK3; VRK2; WEE1; WEE2.
Holding throughout (conditions): concentration: 1 μM,replicates: in singlicate; n = 1
For the next experiment, the system named is T1, TRKA.
T1 construct: gene NTRK1

The subject of another experiment is T2, TRKC.
T2 construct: gene NTRK3

Experiment [1] concerns TYK2(JH1domain-catalytic).
Experiment [2] relates to TYK2(JH2domain-pseudokinase).
A further experiment relates to T3, VEGFR2.
T3 construct: gene KDR

The subject of another experiment is T4, VPS34.
T4 construct: gene PIK3C3
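Further: KINOMEscan kinase panel screen.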

`Cl.Cl.NC[C@H](Cc1ccc(C(F)(F)F)cc1)NC(=O)c1cc(Br)c(-c2ccnc3[nH]ccc23)s1` [GSK1487252]: the “%Inh” value in the experiment with TNNI3K is 13%; in the experiment on TRKA it was 86%; in the experiment with TRKB, 67%; in the experiment with TRKC, 74%; in the experiment with TRPM6, 0%; with TSSK1B it was 0%. The “%Inh” value in the experiment on TSSK3 is recorded as 2%; with TTK, 10%; in the experiment on TXK, 0%; in experiment [1], 3%; in experiment [2], 16%; in the experiment on TYRO3 it was 0%. For the same compound, the “%Inh” value in the experiment with ULK1 is listed as 5%; with ULK2, 19%; in the experiment on ULK3, 6%; in the experiment on VEGFR2 it was 34%; in the experiment with VPS34, 0%; in the experiment on VRK2, 0%. For the same compound, the “%Inh” value in the experiment on WEE1 and in the experiment on WEE2 was 0% each time.

Regarding `CCn1c(-c2nonc2N)nc2c(C#CC(C)(C)O)nc(OCCN)cc21.Cl.Cl` [GSK902056], the “%Inh” value in the experiment on TNNI3K is 0%; with TRKA, 0%; in the experiment with TRKB, 0%; with TRKC it was 0%; in the experiment on TRPM6 it was 0%; in the experiment with TSSK1B, 23%. Also, the “%Inh” value in the experiment on TSSK3 is recorded as 85%; in the experiment on TTK, 0%; in the experiment on TXK it was 36%; in [1], 17%; in experiment [2], 9%; in the experiment on TYRO3 it was 0%. Besides, the “%Inh” value with ULK1 is listed as 33%; with ULK2 it was 0%; in the experiment with ULK3 it was 13%; with VEGFR2, 0%; in the experiment on VPS34, 0%; in the experiment with VRK2, 0%. The “%Inh” value was determined as 6% in the experiment with WEE1 and 15% with WEE2.

On to `C[C@@H](Oc1cc(-c2cnn(C3CCNCC3)c2)cnc1N)c1c(Cl)ccc(F)c1Cl`, for which the “%Inh” value turned out to be 88% in the experiment on TNNI3K; 99.9% in the experiment with TRKA; 99.7% with TRKB; 21% in the experiment with TRPM6; 0% in the experiment on TSSK1B; 0% in the experiment on TSSK3. For the same compound, the “%Inh” value came out at 0% in the experiment on TTK; 41% in the experiment with TXK; 84% in [1]; 43% in [2]; 67% in the experiment on ULK1; 53% in the experiment on ULK2. The “%Inh” value worked out at 32% with ULK3; 22% in the experiment with VEGFR2; 0% with VPS34; 11% in the experiment on VRK2; 0% in the experiment on WEE1; 0% in the experiment with WEE2.

`O=C(NCCCN1CCOC1=O)c1cnc(NCc2cc(Cl)ccc2Cl)nc1NC1CCCC1`: the “%Inh” value in the experiment on TNNI3K is listed as 9%; with TRKA it was 15%; in the experiment with TRKB, 0%; in the experiment on TRKC it was 4%; in the experiment with TRPM6, 2%; with TSSK1B, 0%. Also, the “%Inh” value in the experiment with TSSK3 amounted to 0%; in the experiment on TTK it was 17%; with TXK, 17%; in experiment [1], 0%; in experiment [2], 0%; in the experiment with TYRO3, 46%. Further, the “%Inh” value in the experiment on ULK1 amounted to 0%; in the experiment on ULK2, 0%; in the experiment on ULK3, 0%; in the experiment with VEGFR2, 0%; in the experiment with VPS34 it was 0%; in the experiment on VRK2, 7%. For the same compound, the “%Inh” value with WEE1 and in the experiment with WEE2 was 0% each time.

As to `Cc1ccc2c(-c3ccncc3)c(-c3ccc(F)cc3)nn2c1.Cl` [GW461484], the “%Inh” value in the experiment on TNNI3K came out at 5%; in the experiment with TRKA it was 18%; with TRKB, 0%; with TRKC it was 2%; in the experiment on TRPM6 it was 8%; in the experiment with TSSK1B, 9%. The “%Inh” value with TSSK3 came out at 9%; in the experiment on TTK it was 0%; in the experiment with TXK, 0%; in [1], 0%; in experiment [2], 2%; with TYRO3, 0%. Moreover, the “%Inh” value is given as 7% in the experiment on ULK1; 0% with ULK2; 23% in the experiment with ULK3; 2% in the experiment with VEGFR2; 0% in the experiment on VPS34; 0% in the experiment on VRK2. For the same compound, the figures for the “%Inh” value in the experiment on WEE1 and in the experiment on WEE2 were 3% and 1%, respectively.

Regarding `CN(C)CCOc1ccc(-c2cc(-c3c[nH]nc3-c3ccccn3)ccn2)cc1` [GW835314], the “%Inh” value with TNNI3K is 12%; with TRKA it was 0%; in the experiment on TRKB, 0%; in the experiment with TRKC it was 32%; with TRPM6 it was 2%; in the experiment with TSSK1B it was 0%. The “%Inh” value came out at 0% in the experiment with TSSK3; 0% in the experiment on TTK; 8% in the experiment with TXK; 31% in experiment [1]; 21% in [2]; 8% with TYRO3. The “%Inh” value in the experiment with ULK1 was 0%; in the experiment with ULK2, 31%; with ULK3, 4%; with VEGFR2 it was 6%; in the experiment on VPS34 it was 0%; in the experiment on VRK2 it was 0%. The figures for the “%Inh” value with WEE1 and in the experiment on WEE2 were 0% and 11%, respectively.

Consider `CCN(CC)CCCCNc1ncc2cc(-c3c(Cl)cccc3Cl)c(NC(=O)NC(C)(C)C)nc2n1`, for which the “%Inh” value in the experiment with TNNI3K was 91.5%; in the experiment on TRKA, 90%; with TRKB, 55%; in the experiment with TRKC, 45%; with TRPM6 it was 0%; with TSSK1B it was 0%. The “%Inh” value in the experiment with TSSK3 is 0%; with TTK it was 2%; with TXK, 47%; in [1] it was 7%; in experiment [2], 0%; in the experiment on TYRO3, 8%. Further, the “%Inh” value with ULK1 is given as 0%; in the experiment on ULK2, 29%; in the experiment with ULK3, 0%; in the experiment on VEGFR2, 90.4%; with VPS34, 12%; with VRK2, 0%. For the same compound, the “%Inh” value in the experiment with WEE1 and with WEE2 was 3% throughout.

`COc1ccc(C[C@@H](CN)NC(=O)c2cc(Br)c(-c3ccnc4[nH]ccc34)s2)cc1.Cl.Cl` [GSK1389063]: the “%Inh” value with TNNI3K was determined as 27%; in the experiment on TRKA, 91.8%; in the experiment with TRKB, 90.8%; with TRKC, 90.3%; in the experiment on TRPM6, 0%; with TSSK1B, 28%. For the same compound, the “%Inh” value was found to be 12% in the experiment on TSSK3; 23% in the experiment with TTK; 30% in the experiment on TXK; 82% in [1]; 23% in [2]; 0% with TYRO3. Further, the “%Inh” value with ULK1 is recorded as 40%; in the experiment with ULK2, 16%; with ULK3 it was 12%; with VEGFR2 it was 58%; in the experiment with VPS34, 35%; in the experiment on VRK2, 47%. The “%Inh” value amounted to 0% in the experiment with WEE1 and 18% in the experiment with WEE2.
